# Reference: PubChem BioAssay (EPA / NIEHS)
# “And” between values parts separate entries of the source, which are not always exact repeats. Equal values may be shown once. Records with an inconclusive call do not appear. The source holds several records for some structures; these can differ, active in one and inactive in another. The source made the active and inactive calls. The calls were made as follows: active = hit-call score of the fitted dose curve at least 0.9, where 1 is the maximum; inconclusive = response in the unintended direction; inactive = score below 0.9.
# Assays:
# [1] = ACEA_ER_AUC_viability: ACEA Biosciences xCELLigence Real-Time Cell Analysis on Estrogen Receptor Agonism for Viability (AID 2283782);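 also: continuous compound exposure with impedance area under curve over 80 h; hit means loss of impedance signal meaning reduced cell growth or viability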
# In short: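 T-47D; phenol red-free RPMI1640 + 10% CS-FBS; 8 conc., 1:4 serial, max 100 uM final, ≤0.5% DMSO; n = 2; continuous exposure; impedance monitored to 80 h post-dose; AUC vs DMSO.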
# [2] = STM_H9_NormalizedViability: Cytotoxicity Assessment at 120 hours in the Stemina devTOX quickPredict H9 human embryonic stem cell (hESC)-based Assay (AID 2283784)
# In short: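 Pluripotent H9 cells dosed, fresh medium plus compound q24h → cell layer read by CellTiter-Fluor → RFU blank-corrected, normalized to DMSO 0.1% mean. Loss-of-signal fit, DMSO as baseline.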
# AR (gene 367) [3] = molecular target: AR (gene 367) (UniProt P10275); test: ACEA_AR_antagonist_80hr: ACEA Biosciences xCELLigence Real-Time Cell Analysis on Androgen Receptor Antagonism for Proliferation (AID 2283787);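 also: 22Rv1 human prostate cancer cells with growth followed by electrical impedance; hits lower the impedance growth signal relative to DMSO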
# In short: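 Growth-kinetic antagonist readout in 22Rv1 cells, taken 80 h after continuous compound exposure. Activity fitted as signal loss relative to DMSO negative control.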
# AR (gene 367) [4] = molecular target: AR (gene 367) (UniProt P10275); test: ACEA_AR_agonist_80hr: ACEA Biosciences xCELLigence Real-Time Cell Analysis on Androgen Receptor Agonism for Proliferation (AID 2283783);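 also: hits increase impedance growth signal above DMSO baseline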
# In short: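 Androgen-driven proliferation in 22Rv1 cells is tracked as electrical impedance, taken 80 h after continuous exposure to compound (eight concentrations, 1:4 steps, maximum 100 uM final). Activity is fitted in the positive direction with DMSO as baseline.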
# Chain of AR (gene 367) (P10275 whole entry, looked up): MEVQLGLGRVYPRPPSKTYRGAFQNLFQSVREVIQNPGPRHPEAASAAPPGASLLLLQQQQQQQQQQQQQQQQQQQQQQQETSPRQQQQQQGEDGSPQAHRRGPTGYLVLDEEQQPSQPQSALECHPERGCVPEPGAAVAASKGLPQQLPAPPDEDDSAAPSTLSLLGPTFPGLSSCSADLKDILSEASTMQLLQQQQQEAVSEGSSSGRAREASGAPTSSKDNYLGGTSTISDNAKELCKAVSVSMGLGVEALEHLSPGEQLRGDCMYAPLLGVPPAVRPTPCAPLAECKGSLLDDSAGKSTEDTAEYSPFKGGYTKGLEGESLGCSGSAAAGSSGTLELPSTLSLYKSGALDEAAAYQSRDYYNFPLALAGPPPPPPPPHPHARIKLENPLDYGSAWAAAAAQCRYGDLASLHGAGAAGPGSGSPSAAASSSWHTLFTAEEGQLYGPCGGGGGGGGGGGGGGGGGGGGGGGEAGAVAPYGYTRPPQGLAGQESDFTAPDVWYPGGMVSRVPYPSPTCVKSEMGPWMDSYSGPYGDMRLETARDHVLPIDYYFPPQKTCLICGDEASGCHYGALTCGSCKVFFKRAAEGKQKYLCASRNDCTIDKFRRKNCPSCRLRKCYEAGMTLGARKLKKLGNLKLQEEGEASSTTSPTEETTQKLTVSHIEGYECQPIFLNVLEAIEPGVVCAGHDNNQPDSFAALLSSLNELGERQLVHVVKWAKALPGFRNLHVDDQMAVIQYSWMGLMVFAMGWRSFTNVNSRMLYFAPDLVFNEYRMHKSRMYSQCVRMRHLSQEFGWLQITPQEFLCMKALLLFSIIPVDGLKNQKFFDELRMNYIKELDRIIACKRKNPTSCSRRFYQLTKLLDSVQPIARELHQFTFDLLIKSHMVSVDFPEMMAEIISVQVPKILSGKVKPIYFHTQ
compound,measurement,setting,value
O=C(O)C(Cl)(Cl)Cl,outcome,[1],inactive
same,outcome,[2],inactive
Clc1ccc(COC(Cn2ccnc2)c2ccc(Cl)cc2Cl)cc1 (configuration not stated),AC50,[1],21.5 µM (active)
same,AC50,AR (gene 367) [3],8.61 µM (active)
CC(C)(c1ccc(OCC2CO2)cc1)c1ccc(OCC2CO2)cc1 (configuration not stated),AC50,[1],82.5 µM (active)
same,outcome,AR (gene 367) [4],inactive
same,outcome,AR (gene 367) [3],inactive
C=C(C)C(=O)[O][Sn]([CH2]CCC)([CH2]CCC)[CH2]CCC,AC50,[1],1.43 µM (active)
same,AC50,[2],0.713 µM (active)
CCOP(=S)(OCC)Oc1nc(Cl)c(Cl)cc1Cl,AC50,[1],87.6 µM (active)
same,AC50,AR (gene 367) [3],74.9 µM (active)
COc1ccc(C(O)(c2cncnc2)C2CC2)cc1 (configuration not stated),AC50,[1],67.6 µM (active)
ClC1(Cl)C2(Cl)C3(Cl)C4(Cl)C(Cl)(Cl)C5(Cl)C3(Cl)C1(Cl)C5(Cl)C24Cl (configuration not stated),outcome,[1],inactive
same,outcome,[2],inactive
same,outcome,AR (gene 367) [3],inactive
O=C(O)Cc1ccccc1,AC50,[1],50 µM (active)
Cc1ccccc1N,AC50,[1],0.893 µM (active)
same,outcome,[1],inactive
Clc1nc(Cl)nc(Cl)n1,outcome,[1],inactive
c1cc[c]([Hg][c]2ccccc2)cc1,AC50,[1],36.3 µM (active)
same,outcome,AR (gene 367) [4],inactive
same,AC50,AR (gene 367) [3],21.9 µM (active)
CCC1(c2ccc(N)cc2)CCC(=O)NC1=O (configuration not stated),outcome,[1],inactive
same,outcome,AR (gene 367) [3],inactive
Cn1sc(Cl)cc1=O,AC50,[1],86.9 µM (active)
O=C(c1ccccc1)C(Cl)Cl,AC50,[1],22.6 µM (active)
O=C(Nc1ccc2[nH]ccc2c1)c1cc2cc(F)ccc2n1Cc1cccc(F)c1,AC50,[1],12.4 µM (active)
same,outcome,[2],inactive
C=CC(=O)OCCCCCC(C)C,outcome,[1],inactive
same,AC50,AR (gene 367) [4],50 µM (active)
CCC(=O)C(CC(C)N(C)C)(c1ccccc1)c1ccccc1 (configuration not stated),AC50,[1],36.2 µM (active)
same,AC50,AR (gene 367) [3],28.2 µM (active)
CC(=O)[O][Hg][c]1ccccc1,AC50,[1],1.32 µM (active)
same,AC50,[2],0.387 µM (active)
same,AC50,AR (gene 367) [3],1.21 µM (active)
Cc1ccc2ccccc2c1C,AC50,AR (gene 367) [3],16.6 µM (active)
O=c1[nH]c(=O)[nH]c(=O)[nH]1,outcome,[1],inactive
same,outcome,AR (gene 367) [4],inactive
same,outcome,AR (gene 367) [3],inactive
Cc1ccccc1C(=O)Nc1cccc(OC(C)C)c1,outcome,AR (gene 367) [3],inactive
COP(=S)(OC)Oc1ccc(Sc2ccc(OP(=S)(OC)OC)cc2)cc1,AC50,[1],85.5 µM (active)
same,outcome,AR (gene 367) [3],inactive
COP(=O)(OC)OC,outcome,[1],inactive
same,outcome,AR (gene 367) [3],inactive
O=[N+]([O-])c1ccc(O)c([N+](=O)[O-])c1,outcome,AR (gene 367) [4],inactive
same,outcome,[2],inactive
same,AC50,AR (gene 367) [3],50 µM (active)
ClC1=C(Cl)[C@]2(Cl)[C@H]3[C@H]([C@H]4C=C[C@H]3C4)[C@@]1(Cl)C2(Cl)Cl,AC50,[1],83.2 µM (active)
CC(C)c1cccc(C(C)C)c1O,outcome,AR (gene 367) [3],inactive
ClCC(Cl)CCl,outcome,[2],inactive
C[C@@H]1C[C@@H]([C@H](O)CC2CC(=O)NC(=O)C2)C(=O)[C@@H](C)C1,AC50,[1],522 nM (active) and 1.49 µM (active)
same,AC50,[2],2.46 µM (active)
